Screening data (PubChem BioAssay)
Vaccinia mCherry – qHTS for Stage-Specific Inhibitors of Vaccinia Orthopoxvirus: mCherry Reporter Primary qHTS. AID 720579, 2013. Potency, µM (highest dose often 36.5 µM), for inactives: at the highest dose activity change, negative = inhibition, hits mostly inhibitors. Vaccinia virus mCherry reporter infection, fluorescence. actives 0.63% (n = 310,000); calls by dose curve; tested in A549 cells; also: potency is read from the fitted curve at half-maximal effect; % is scaled to controls: 0 for no effect and ±100 for the full control effect; nearly all actives have a fitted effect of over 35% in size
MARV entry inh – qHTS for inhibitors of binding or entry into cells for Marburg Virus; Marburg virus pseudotyped entry inhibition, cell reporter; Potency, µM (series often up to 37.8 µM), for the others: at the top dose activity change, negative = inhibition, hits mostly inhibitors; actives 1.8% (n = 300,000); calls by dose curve; tested in HEK293 cells; also: potency is read from the fitted curve at half-maximal effect; % is scaled to controls: 0 for no effect and ±100 for the full control effect
Cycloheximide cs – Cycloheximide Counterscreen for Small Molecule Inhibitors of Shiga Toxin; max response, %; cell reporter, cycloheximide protein synthesis inhibition counterscreen; actives 12% (n = 300,000); in the data active = max response mostly above about 13%, no sharp cut-off; inactive = mostly below about 14%; also: read at 38.3 µM for the half of the compounds with a filed dose; 0% is about no effect
Lassa entry inh – qHTS for Inhibitors of binding or entry into cells for Lassa Virus | Lassa virus pseudotype entry inhibition, cell reporter | Potency, µM (titrated, usually from 37.9 µM), for inactives: top-dose activity change, negative = inhibition, hits mostly inhibitors | actives 1.2% (n = 300,000) | AID 540256, 2011; calls by dose curve; tested in HEK293 cells; also: potency is read from the fitted curve at half-maximal effect; % is scaled to controls: 0 for no effect and ±100 for the full control effect; nearly all actives have a fitted effect of over 50% in size
Shiga inhibitor – A qHTS for Small Molecule Inhibitors of Shiga Toxin. inhibition, % at 38.7 µM. AID 2315, 2010. Vero cells, Shiga toxin protein synthesis inhibition reporter. actives 9.2% (n = 290,000); in the data active = inhibition mostly above about 28%, no sharp cut-off; inactive = mostly below about 43%; also: 0% is about no effect
VACV Venus inh – qHTS for Stage-Specific Inhibitors of Vaccinia Orthopoxvirus: Venus Reporter Primary qHTS; Vaccinia virus Venus reporter expression, fluorescence; actives 0.46% (n = 330,000); Potency, µM (highest dose often 36.5 µM), inactives show at the top dose activity change, negative = inhibition, actives largely listed as inhibitors; calls by dose curve; tested in A549 cells; also: potency is read from the fitted curve at half-maximal effect; % is scaled to controls: 0 for no effect and ±100 for the full control effect; nearly all actives have a fitted effect of over 30% in size
* hit, by the source's call; i = inactive; ? = inconclusive; . = no result shown; [ ] = remark or other dose. Many of the other results were omitted from the sample, so hits are more common in it than they were.

SMILES	Vaccinia mCherry	MARV entry inh	Cycloheximide cs	Lassa entry inh	Shiga inhibitor	VACV Venus inh
O=C(Nc1ccc(Cl)cc1)c1ccc2nsnc2c1	-21.1%	?	35.2*	?	96.8*	1.9%
NC(=O)c1ccccc1NC(=S)NC(=O)c1ccc(Br)o1	-9.0%	4.2%	35.2*	1.8%	56.4*	-7.9%
CCCCCOc1ccc(Cl)cc1CN1CCOCC1	-4.3%	29.7%	24.0*	0.2%	46.8	-14.1%
O=S1(=O)C[C@@H](N2CCC[C@@H]2CO)[C@H](COCc2ccccc2)N1	19.4%	.	.	.	.	0.6%
COc1ccc(Nc2nc(NCc3ccco3)nc(N)c2[N+](=O)[O-])cc1	i	14.9%[14.2 µM]	-2.2	-11.8%	-9.2	-4.0%
COc1cc(/C=N/Nc2snc(SC)c2C#N)cc(OC)c1OC	.	1.58µM*	-1.9	1.26µM*	-16.2	?
CN(C)c1cccc(NC(=O)c2ccco2)c1	i	17.0%[46.1 µM]	17.8	4.2%[46.1 µM]	26.0	1.2%
O=C(NNC(=O)[C@@H]1CCCC[C@@H]1C(=O)O)c1cccs1	-16.6%	19.2%	28.8*	18.2%	57.6*	-12.3%
COCCN=c1scc(-c2cccs2)n1/N=C(\C)c1ccco1	.	.	82.7*	.	123.7*	.
COc1ccc(Br)cc1CNC(=O)CCc1cn(Cc2ccc(C)cc2)c2ccccc12	-7.2%	.	.	1.2%[46.1 µM]	.	-20.9%
COCCCN(C(=O)c1cc2c(s1)CCCCC2)c1c(N)n(Cc2ccccc2)c(=O)[nH]c1=O	-14.0%	-17.1%[46.1 µM]	.	10µM*	.	-16.6%
Cc1ccc2[nH]c3c(c2c1)SC(C)(C)CC3=O	-18.1%	.	1.8	.	11.1	-21.0%
CCC1CCCCN1C(=O)CCNC(=O)Cn1cnc2ccccc2c1=O (configuration not stated)	-9.3%	-12.2%[46.1 µM]	-1.4	?	-0.6	0.4%
O=C(C1CCC(=O)N(C2CC2)C1)N1CCC(Oc2cccc(C(F)(F)F)c2)CC1 (configuration not stated)	.	.	24.0*	.	16.9	.
Cc1cc(N2CCCC2=O)cc(C)c1CN1C(=O)c2ccccc2C1=O	i	5.5%	26.9*	12.0%	14.8	-10.5%
Cc1ccccc1-n1ncc2c(SCC(=O)NC3CCCC3)ncnc21	-21.2%	?	32.1	.	70.5*	-19.8%
CCN(N=O)c1ccc(/C=C2\C=Cc3ccccc32)cc1	43.9%	.	.	.	.	5.7%
COc1cc(/C=N/n2c(-c3ccc4c(c3)NC(=O)CO4)csc2=Nc2cccc(C)c2)ccc1O	-7.2%	?	32.6*	23.1µM*	38.3*	?
Cc1ccc(S(=O)(=O)c2nnn3c2nc(NCc2ccc4c(c2)OCO4)c2sccc23)cc1C	?	.	.	4.9%[46.1 µM]	.	?
COc1ccc(C(=O)NCCc2ccccc2)cc1OC	.	.	28.1*	.	44.0*	.
C/C(=N\NC(=O)COc1ccccc1[N+](=O)[O-])c1cccs1	-12.8%	-8.7%[46.1 µM]	43.3*	5.7%	65.7*	1.9%
CCc1ccc(NC(=O)c2cnn(-c3ccccc3)c2C)cc1	-20.7%	10µM*	63.4*	?	59.3*	-11.8%
COc1ccc(-n2ncc(Cl)c(Cl)c2=O)cc1	-21.3%	?	1.5	?	32.4	-22.0%
COc1ccc(CCN2CCCC(CN(C)C(=O)c3ccoc3C)C2)cc1 (configuration not stated)	-9.0%	0.9%	32.4*	-10.3%	40.3*	-0.9%
CCC1C(=O)OC[C@@H]1Cc1cncn1C (some centres not stated)	.	-5.5%	.	.	.	.
SMILES	Vaccinia mCherry	MARV entry inh	Cycloheximide cs	Lassa entry inh	Shiga inhibitor	VACV Venus inh
CCOc1ccc(CCNC(=O)c2cnc3sc(N4CCCCC4)nn3c2=O)cc1	-7.1%	.	.	?	.	-0.9%
Cc1csc(=NC(=O)c2ccccc2)n1C	.	17.2%	50.5*	-18.1%	82.8*	.
CCCn1c(=O)sc2cc(NC(=O)c3ccc(OC)c(Br)c3)ccc21	-14.8%	?	.	?	.	-12.2%
O=[N+]([O-])c1ccc(-c2ccc(/C=N/O)o2)cc1	-20.6%	?	33.3*	?	108.8*	?
COc1ccccc1C(=O)N/N=C/C(C)=C/c1ccccc1	i	?	18.5*	17.9%	113.0	-7.2%
CCOC(=O)NC(=O)COC(=O)CCCSc1nc2ccccc2s1	4.1%	-27.9%[46.1 µM]	1.7	-29.9%	12.9	-7.7%
CCN(CC(=O)Nc1ccc(Br)cc1F)CC(=O)NC1CCS(=O)(=O)C1 (configuration not stated)	i	-10.2%	.	-15.0%	.	-14.1%
